High-throughput results from PubChem BioAssay.
Vc quorum ag: inducers of Vibrio cholerae quorum light production without autoinducers, primary screen, BH1578 luxS cqsA deficient, single point. V. cholerae BH1578 lux reporter, luminescence, 6 h. hit rate 0.16% among 350,000. activation, % at 18.7 µM; in the data active = activation mostly above about 9.7%, no sharp cut-off
Rv3671c protease: Rv3671c serine protease inhibitors, primary screen, biochemical, fluorescence polarization, M. tuberculosis H37Rv | P9WHR9 | AID 2606, 2010 | inhibition, % at 5.96 µM | hit rate 0.048% among 320,000; in the data active = inhibition above about 38%;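 also: extracellular domain of Rv3671c used as enzyme; 0% = enzyme with DMSO and 100% = no enzyme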
GDH-TPI counter-1: GDH-TPI coupling enzyme inhibitors, primary screen, artefact control for M. tuberculosis FBA inhibitor project, biochemical, absorbance, full deck | GDH-TPI coupled enzyme counterscreen, NADH absorbance | inhibition, % at 4.8 µM | hit rate 1.2% among 360,000 | AID 588335, 2011; in the data active = inhibition above about 30%;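 also: 0% = DMSO wells and 100% = wells lacking the enzyme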
Mtb UGM inh: M. tuberculosis UGM enzyme inhibitors, primary screen, biochemical, fluorescence polarization, single point | hit rate 0.06% among 320,000 | inhibition, % at 10 µM | AID 504406, 2011 | purified UGM, fluorescence polarization probe displacement; in the data active = inhibition above about 10%, passing the limit was not always enough
RecA splice inh: Mtb RecA intein splicing inhibitors, primary screen, biochemical, fluorescence, HTS; Protein RecA (Mycobacterium tuberculosis (strain ATCC 25618 / H37Rv)), P9WHJ3; cell-free RecA intein splicing; inhibition, % (no concentration beside the values); hit rate 0.75% among 290,000; AID 2221, 2009; in the data active = inhibition above about 30%;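 also: 0% = vehicle wells and 100% = reference inhibitor control wells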
Mtb FBA inh: Mtb FBA enzyme inhibitors, primary screen, biochemical, fluorescence, strain H37Rv; Fructose-bisphosphate aldolase (Mycobacterium tuberculosis (strain ATCC 25618 / H37Rv)), …; hit rate 2.3% among 360,000; inhibition, % at 1 µM; purified M. tuberculosis FBA, fluorescence read-out; AID 588726, 2011;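 also: 0% = vehicle and 100% = reference inhibitor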
Target sequence (P9WQA3 whole entry, looked up): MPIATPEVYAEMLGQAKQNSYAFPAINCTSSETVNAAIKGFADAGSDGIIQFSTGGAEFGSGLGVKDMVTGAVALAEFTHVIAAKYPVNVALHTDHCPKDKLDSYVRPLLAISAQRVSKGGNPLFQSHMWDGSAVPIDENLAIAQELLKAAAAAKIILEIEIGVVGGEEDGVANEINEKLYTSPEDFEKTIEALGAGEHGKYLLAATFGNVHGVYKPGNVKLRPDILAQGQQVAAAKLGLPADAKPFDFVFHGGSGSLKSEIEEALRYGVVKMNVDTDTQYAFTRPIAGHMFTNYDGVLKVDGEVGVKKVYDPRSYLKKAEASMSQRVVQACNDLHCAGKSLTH
Mtb FBA confirm: M. tuberculosis aldolase blockers, biochemical, fluorescence, strain H37Rv, confirmation; inhibition, % at 1 µM; hit rate 78% among 5,600; purified M. tuberculosis FBA, fluorescence read-out; shares compounds with Mtb FBA inh;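 also: 0% = vehicle wells and 100% = reference inhibitor wells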
GDH-TPI counter-2: GDH-TPI coupling enzyme inhibitors, artefact control for M. tuberculosis FBA inhibitor project, biochemical, fluorescence, high throughput. GDH-TPI coupled enzyme counterscreen. inhibition, % at 1 µM. hit rate 81% among 5,600. shares compounds with Mtb FBA inh. AID 652141, 2013; in the data active = inhibition above about 10%
* marks the source's active call; other numbers are inactive results; i = inactive; / = no result shown; + = active, no number. In the library only some 4.1% were active in any assay of this set; here they are far more common. Rule as the data show it, unless noted: active = inhibition above about 27%; inactive = the rest.

SMILES	Vc quorum ag	Rv3671c protease	GDH-TPI counter-1	Mtb UGM inh	RecA splice inh	Mtb FBA inh	Mtb FBA confirm	GDH-TPI counter-2
O=C(Nc1cccc2ccccc12)N1CC=CCC1	/	-2	-6	-1	-1	40*	5	3
CCCc1cc(=O)oc2c(C)c(OS(C)(=O)=O)ccc12	i	5	3	-2	-3	5	/	/
CCOC1=C2CN(S(=O)(=O)c3ccc(C)cc3)[C@H](c3ccccc3)C[C@H]2n2c(=O)n(-c3ccccc3)c(=O)n2C1	/	/	/	/	/	-1	/	/
O=C(c1cccn2c(=O)c3ccccc3nc12)N1CCC2(CC1)OCCO2	-1	-3	7	0	-41	20	/	/
CCC1(C(=O)OC)CCc2c(cc(OC)c3ccccc23)C1=O (stereo unspecified)	3	-5	4	6	/	28*	111*	71*
CC(=O)c1ccc(NC(=O)C(C)OC(=O)c2ccc(Br)o2)cc1 (stereo unspecified)	0	-5	7	0	/	0	/	/
CC(C)C(OC(=O)c1ccco1)C(=O)NCc1ccc2c(c1)OCO2 (stereo unspecified)	i	1	2	1	1	74*	135*	84*
CC(=O)Nc1cnc(-c2cccc(C(=O)N3CCOCC3)c2)cn1	0	/	-2	/	/	9	/	/
N=c1c(C(=O)NCc2ccccc2)cc2c(=O)n3ccccc3nc2n1CCCN1CCOCC1	i	2	10	1	/	79*	2	-4
c1ccc2oc(-c3ccc4nc[nH]c4c3)nc2c1	-3	3	9	0	-3	60*	+	169*
COc1cc(/C=N/NC(N)=O)cc(Br)c1OCc1ccccc1C	i	3	-1	-2	-2	0	/	/
O=c1[nH]ccc2c([N+](=O)[O-])cccc12	i	0	5	2	-4	0	/	/
Cc1nc(Cn2c3ccc(NC(=S)NC4CCCCC4)cc3c(=O)n2C)cs1	-5	/	12	/	/	28*	73*	49*
NC(=O)C(=O)N/N=C/c1c[nH]c2ccc(Br)cc12	0	-5	19	0	/	0	/	/
COc1cccc(S(=O)(=O)N(C)C[C@H]2OCc3cnnn3CCCC(=O)N([C@H](C)CO)C[C@@H]2C)c1	-1	/	0	/	/	-2	/	/
CCOC(=O)Cc1cc(=O)n2[nH]cc(-c3cccc(Br)c3)c2n1	i	-15	8	-3	1	26	/	/
COc1ccc(CCNC(=O)CN2C(=O)NC3(CCOc4ccccc43)C2=O)cc1 (stereo unspecified)	-1	/	3	/	/	-1	/	/
C/C=C(\C)C(=O)O[C@@H]([C@H](O)c1cc2ccc(=O)oc2cc1OC)C(C)(C)O	0	-1	18	2	/	38*	42*	23*
CC(=O)Nc1ccc2c(c1)[nH]c(=O)c1ccccc12	-1	/	20	/	/	50*	64*	45*
COC(=O)c1c(NC(=O)C2C3CCC(O3)C2C(=O)O)sc2c1CCCCCC2 (stereo unspecified)	0	-12	6	2	-4	61*	95*	78*
Cc1cc(OC(C(=O)O)c2ccccc2)c2c(C)c(Cc3ccccc3)c(=O)oc2c1 (stereo unspecified)	4	-1	23	0	-2	46*	1	-1
CCn1c(=O)c2cc(C(=O)N3CCOCC3)sc2c2ccccc21	0	0	29	-1	1	17	/	/
